Source: PubChem BioAssay (Small Molecule Screening Facility, UW Madison)
RMI FANCM FP: blocks RMI1/RMI2 complex binding to FANCM MM2 peptide; Fluorescence polarization, RMI core complex with F-MM2 peptide; stronger effect = lower value; FP signal (polarization) at 33 µM; 0.58% of 70,000 active; AID 1159607; in the data active means FP signal below about 40
* marks the source's active call; other numbers are inactive results; ! = not active in a repeat. Many of the other results were omitted from the sample, so hits are more common in it than they were.

SMILES	RMI FANCM FP
Cc1ccc(OCCCC(=O)NCC(C)C)c(C)c1	66
N#Cc1c(SCC(=O)Nc2ccccc2)nc2c(c1-c1ccc(OCc3ccccc3)cc1)CCCC2	57
Nc1c(S(=O)(=O)c2cccs2)c2nc3ccccc3nc2n1Cc1ccco1	12*
COc1ccc(CCNC(=O)Nc2csc3ccccc23)cc1OC	59
CC(C)C(=O)N1CCCc2ccc(NC(=O)Cc3ccc(Cl)cc3)cc21	66
O=C(CN1CCN(CCN2C(=O)c3cccc4cccc(c34)C2=O)CC1)c1ccc(F)cc1	63
CCS(=O)(=O)c1cccc(C(=O)Nc2nc3c(C)cccc3s2)c1	65
O=c1oc2c(Cl)cc(Cl)cc2cc1-c1nc2ccccc2[nH]1	40*
CCOc1ccc(-c2noc(CSc3nc4ccsc4c(=O)n3C3CC3)n2)cc1	39*
CCN(CC)S(=O)(=O)c1ccc(C(=O)Nc2nc(-c3ccc(Cl)c(Cl)c3)cs2)cc1	48
Oc1c(Cl)cc(Cl)cc1C=NCC1CCC(CN=Cc2cc(Cl)cc(Cl)c2O)CC1 (centres undefined)	10*
Cc1ncc(CO)c2c1Oc1nc(-c3ccccc3)nc(SCC(=O)Nc3ccc(C(C)C)cc3)c1C2	59
COc1ccc(/C=C2\SC(=S)N(CCC(=O)Nc3cc(C)on3)C2=O)cc1OC	58
FC(F)(F)c1cc(-c2ccc(Cl)cc2)nc2cc(-c3ccccc3)nn12	55
Cc1ccc(C)c(S(=O)(=O)NCCN2CCN(c3ccccc3)CC2)c1	63
O=C(NC(=O)c1csc([N+](=O)[O-])c1)NN1CCOCC1	56
C/C(=N/N)c1c(-c2ccccc2)c2cc(C)ccc2[nH]c1=O	64
CC(C)N1CCc2c(sc(NC(=O)c3ccc(Cl)s3)c2-c2nc3ccccc3s2)C1	-19*
COc1cc(OC)c(NC(=O)Cn2c(=O)n(Cc3ccc(F)cc3)c(=O)c3nccnc32)cc1Cl	79
O=C(Nc1csc(-c2ccc(Oc3ccc(-c4nc(NC(=O)c5ccc(C(=O)c6ccccc6)cc5)cs4)cc3)cc2)n1)c1ccc(C(=O)c2ccccc2)cc1	25*
Nc1cc2c3c(c1)CCC(=O)N3CCC2	21*
Cc1cc(NC(=O)C(C)(C)Oc2ccc(Cl)cc2)nc2c1c(=O)oc1ccccc12	75
O=c1[nH]c(=S)c2c(n1Cc1ccco1)CCCC2	63
COc1ccc(C(=O)NNC(=O)c2ccc(=O)n(Cc3ccccc3)c2)c(OC)c1	63
Cc1cc(S(=O)(=O)Nc2ccccc2-c2nnc(-c3ccc(C(C)(C)C)cc3)o2)c(C)cc1Cl	53
SMILES	RMI FANCM FP
O=[N+]([O-])c1cc(C(F)(F)F)cc([N+](=O)[O-])c1NC1CCS(=O)(=O)C1 (centres undefined)	60
Cc1ccc(C)c(S(=O)(=O)N=C2C=C(SCC(=O)O)C(=O)c3ccccc32)c1	67
COC(=O)Cn1c(=NC(=O)c2ccc(OC)cc2)sc2cc(NC(C)=O)ccc21	74
O=C(NCCn1ncc2c(NCCc3ccccc3)ncnc21)C1CC(=O)N(c2ccc(F)cc2)C1 (centres undefined)	63
CCSc1nnc(NC(=O)CSc2ncnc3c2cnn3-c2ccccc2)s1	55
CC(=O)c1ccc(Cl)c(N=Cc2cc(Cl)cc(Cl)c2O)c1	34*
COc1ccc(S(=O)(=O)Nc2cccc(C(=O)Nc3nnc(C4=COCCO4)o3)c2)cc1	54
Fc1ccc(-c2cc3c(SCc4cccc(C(F)(F)F)c4)nccn3n2)cc1	69
CC1(C)S[C@@H]2[C@H](NC(=O)COc3ccccc3)C(=O)N2[C@H]1C(=O)O	32*
COc1ccc(C(=O)N/N=C\c2c(C)nn(-c3ccccc3)c2N2CCCCC2)cc1OC	57
COc1ccc(-c2noc(CS(=O)(=O)c3ccc(Cl)s3)n2)cc1OC	75
O=C(NCc1ccccn1)C(=O)Nc1ccon1	52
COc1ccc(C)c2sc(N(Cc3ccccn3)C(=O)c3ccno3)nc12	62
Clc1ccc(C=Nc2ncn[nH]2)cc1	61
CC(=O)NC(=O)/C(C#N)=C/N1CCN(c2ccccc2)CC1	53
CCn1c(/C=N\Nc2nc3ccccc3s2)nc2ccccc21	59
Cc1ccc2nc(C)c(NC(=O)Cc3cccs3)c(=O)n2c1	28*
Cc1[nH]c2ccccc2c1C(c1ccco1)c1c(C)[nH]c2ccccc12	135
CSc1nc(N=CN(C)C)nn1CCC#N	58
COc1cc(/C=C/C(=O)c2ccccc2)ccc1OC(=O)c1cccc([N+](=O)[O-])c1	54
O=C(Cn1c(S(=O)(=O)Cc2ccccc2)nc2ccccc21)N1CCN(c2ccccc2)CC1	50
COc1ccccc1-n1ncc2c(C(C)C)nnc(SCC(=O)NCc3ccc4c(c3)OCO4)c21	63
CCOc1ccc(/C=N\NC(=O)N/N=C\c2ccc(OCC)c(OC)c2)cc1OC	59
O=C(NCCOc1cccc(C(F)(F)F)c1)c1ccc(S(=O)(=O)N2CCCC2)cc1	62
COC(=O)C1=C(C)Nc2[nH]ncc2C1c1ccccc1 (centres undefined)	69
SMILES	RMI FANCM FP
COc1ccc(Cl)cc1S(=O)(=O)N1CCN(c2ccc(-c3ccncc3)nn2)CC1	27*
O=C(Cc1cc(=O)[nH]c(SCc2ccc(F)cc2)n1)NCc1ccccc1Cl	63
Oc1c(Cl)cc(Cl)cc1/C=N\NCCc1ccccn1	45
COc1ccc(CCNC(=O)CSc2ncnc3[nH]ncc23)cc1OC	55
Cn1nc2c(c1NC(=O)/C=C/c1cccs1)CCC2	37*
O=C(Nc1sc2ccccc2c(=O)c1-c1ccc2c(c1)OCO2)c1cccs1	64
O=C(Cc1csc(SCc2ccc(Br)cc2)n1)Nc1nccs1	21*
Cc1cccc(CN2CCN(C(c3ccccc3)c3ccc(Cl)cc3)CC2)c1 (centres undefined)	66
O=C(Cc1cn(Cc2ccccc2)c2ccccc12)N1CCCC1	65
Cc1cccc(N2CCN(c3cc(C)nc4nc(C(F)(F)F)nn34)CC2)n1	57
Cc1cc(C)c(C#N)c(N2CCN(c3ccccc3)CC2)n1	50
CN1C(=O)/C(=C\C=C\c2ccccc2)SC1=S	59
Cc1ccc(N=C2CSC(=O)N2)cc1	55
Cc1ccc(-c2csc(NC(=O)c3ccc([N+](=O)[O-])s3)n2)cc1	55
CCCN1CCCc2cc(CCNC(=O)C(=O)Nc3ccccc3OCC)ccc21	163
O=Cc1cccc2cccnc12	60
CC(=O)OCC(=O)[C@@]1(O)CCC2C3CCC4=CC(=O)CC[C@]4(C)C3C(=O)C[C@@]21C (some centres undefined)	64
COc1ccc(NC(=O)O/N=C(/N)c2ccc3c(c2)C=CC(C)(C)O3)cc1	58
CN(C)c1ccc(/C=C/C#N)cc1	73
Cc1sc(N)c(C(=O)c2cccc(C(F)(F)F)c2)c1C	58
O=C(CCN1C(=O)/C(=C\c2ccccc2F)SC1=S)N1CCN(c2ccccc2)CC1	59
C[C@H](NC(CCc1ccccc1)C(=O)O)C(=O)N1CCC[C@H]1C(=O)O (some centres undefined)	34*
O=S(=O)(c1ccc(Cl)s1)N1CCN(c2ccc3nnc(C4CC4)n3n2)CC1	65
O=[N+]([O-])c1ccc(Sc2ccccc2)c(Cl)c1	53
CCOC(=O)/C=C/C(=O)Nc1sc(C)c(C)c1C(N)=O	52
O=c1ccc2cc(N=Cc3cc(Cl)cc(Cl)c3O)ccc2o1	30*
CCOC(=O)COc1ccc(-c2cc(-c3ccccc3)c3cc(Cl)ccc3n2)cc1	64
